Screening data deposited in PubChem BioAssay by National Center for Advancing Translational Sciences (NCATS).
A selection: hits, their analogues and other compounds. The true share with any hit is near 0.88%.
CtBP-E1A inh = qHTS Assay for Inhibitors of the CtBP/E1A Interaction. CtBP / adenovirus E1A interaction (AlphaScreen). AlphaScreen GST-E1A/His-CtBP binding, 1536-well; hits give low values. activity change, % (test concentration not listed). 340,000 compounds, 0.49% hits. AID 651724, 2012; in the data active means activity change below about -65%; inconclusive means mostly about -30% to -63%
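Homogeneous bead-based format: GST-tagged E1A captured on glutathione donor beads, His-tagged CtBP on nickel acceptor beads; compounds precede bead addition by 2 h at 37 °C.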
pAkt inh = HTS Assay for Inhibitors of Akt Phophorylation: Primary Screen. Neuro2A IGF-stimulated pAkt S473 HTRF, 20 min; hits give low values. activity change, % for hits at 50 µM. 360,000 compounds, 0.32% hits. AID 651550, 2012; in the data active means activity change below about -80%; inconclusive means mostly about -51% to -80%
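Neuro2A cells (4,500/well, DMEM with 0.5% FBS) were treated with compound at a single 50 µM final concentration, stimulated with 6 nM IGF for 20 min at 37 °C, and lysed. Phospho-Akt Ser473 was read by HTRF as 665/615 ratio ×10^4.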
RGS4 inh = Inhibitors of Regulator of G Protein Signaling (RGS) 4: qHTS; Regulator of G-protein signaling 4 (Homo sapiens), P49798; 390,000 compounds, 0.039% hits; Transcreener GDP fluorescence polarization, RGS4-accelerated GTP hydrolysis; Potency, µM (top dose mostly 114 µM), hits mostly inhibitors; further: nearly all actives have a fitted effect of over 75% in size
Target sequence (P49798 whole entry, looked up): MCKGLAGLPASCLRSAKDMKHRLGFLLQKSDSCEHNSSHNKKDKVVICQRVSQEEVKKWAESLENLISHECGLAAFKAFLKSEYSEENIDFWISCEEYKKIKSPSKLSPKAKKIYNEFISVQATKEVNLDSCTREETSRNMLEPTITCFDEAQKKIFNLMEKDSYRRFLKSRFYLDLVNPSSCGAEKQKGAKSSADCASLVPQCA
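MLSMR compounds (23 nl, pin-transferred) preincubated 10 min at room temperature with a 500nM (2x) first reagent, then RGS4 at 900nM (2x) plus Transcreener GDP mix added; fluorescence polarization (620/688 nm) read before and after 90 min at 30 °C.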
GRP78 ERSR act = qHTS for Inducers of the Endoplasmic Reticulum Stress Response (ERSR) in Human Glioma: qHTS; U87-MG GRP78 promoter luciferase reporter, 16 h; 420,000 compounds, 0.02% hits; Potency, µM, most hits filed as activators; further: series mostly up to about 76 µM; nearly all actives have a fitted effect of over 35% in size
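Stably transfected U87-MG human glioma cells carrying a GRP78-based luminescent sensor were seeded at 1000 cells/well, pin-dosed with compounds and incubated 16 h. Luciferase reagent was then added, and end-point luminescence was read after 10 min at room temperature.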
Six1-Eya2 blk = qHTS Assay for Inhibitors of the Six1/Eya2 Interaction; Homeobox protein SIX1 (Homo sapiens) + Protein phosphatase EYA2 (Homo sapiens), …; AlphaScreen GST-Six1/His-Eya2 binding, biochemical; hits give low values; activity change, % (test concentration not listed); 360,000 compounds, 0.56% hits; in the data active means activity change below about -65%; inconclusive means mostly about -30% to -63%
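Six1/Eya2 binding was read as AlphaScreen signal after compounds were pinned into GST-Six1 plus His-tagged Eya2 (5X stock 250/500 nM) in pH 8.0 Tris/NaCl/TCEP buffer, beads added, then incubated 1 h, 37 C, dark.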
Hits are given with their value; – = inactive; ? = inconclusive; · = no result given; [ ] = another dose, or the depositor's remark. Unless noted, the call rests on the fitted dose curve; in most records, active means well fitted curve in the direction sought with a large enough effect; inconclusive means small, poorly fitted or top-dose-only effect, or another doubt; inactive means no such curve, though single readings can be large; an effect the other way counts as inactive or inconclusive.

SMILES	CtBP-E1A inh	pAkt inh	RGS4 inh	GRP78 ERSR act	Six1-Eya2 blk
Cc1cc(CNC(=O)c2cnn(-c3nccc(-c4cc(C)sc4C)n3)c2C2CC2)on1	·	·	·	–	·
CCOC(=O)c1c(C)[nH]c(C)c1C(=O)COc1ncnc2cc([N+](=O)[O-])ccc12	-70	–	–	–	-76
Oc1c(C(Nc2ccccn2)c2ccccn2)ccc2cccnc12 (stereo not given)	-95	–	–[11.4 µM]	–	-95
c1ccc(CSc2ccc(-c3ccccn3)nn2)nc1	-94	–	–	–	-93
O=C(CSC1=NNC(c2ccccn2)S1)Nc1ccc(C(F)(F)F)cc1 (stereo not given)	-95	–	?	–	-91
O=C(Nc1nc(-c2ccccn2)cs1)c1ccc(-c2ccccc2F)o1	-70	–	–	32µM	?
O=C(N/N=C\c1c(O)ccc2ccccc12)c1ccc(O)cc1	?	–	–	–	-65.0
COc1ccc2c(c1)OC(C)CN(CC(=O)NCc1cn[nH]c1-c1ccc(F)cc1)C2 (stereo not given)	·	·	·	–	·
COc1ccc(C(=O)N2CCCC(c3nc(SCc4ccccn4)ncc3C)C2)cc1F (stereo not given)	·	·	·	–	·
COC(=O)COc1ccc2c(-c3ccc(OC)cc3)cc(=O)oc2c1	–	–	–	25µM	–
O=C(N/N=C/c1c(O)ccc2ccccc12)Nc1ccccc1	·	–	–	–	–
Cc1ccc(Nc2nnc(SCc3cc(=O)n4cc(C)ccc4n3)s2)cc1	-67	–	–	–	–
CN1CCc2c(sc3nc(SCC(=O)N4CCOCC4)nc(N)c23)C1	–	-104%	–	–	–
O=C1CSC(=S)N1/N=C/c1cc(Br)c(O)c(Br)c1	?	–	?	–	?
Cc1cc(NC(c2ccc(Cl)cc2)c2ccc3cccnc3c2O)no1 (stereo not given)	?	–	–	–	-66
CN(C)C(=O)COC(=O)c1ccccc1OCC(=O)Nc1ccc(Br)cc1	·	·	·	–	·
Cc1ccc(S(=O)(=O)N(CC(O)Cn2c3ccccc3c3ccccc32)c2cccc(C(=O)N(C)C)c2)cc1 (stereo not given)	·	·	–	–	·
O=C(CSc1n[nH]c(-c2ccccn2)n1)Nc1ccccc1	-101	–	–	–	-95
CN=c1scc(-c2cccs2)n1/N=C/c1ccc(O)c(O)c1O	-88.3	–	?	–	-77.0
Cc1ccc(Cn2nnc(C(=O)Nc3cccc(C)c3C)c2N)cc1	–	-109.2%	–	–	–
Cc1ccccc1OCC(=O)Nc1cc(C)c(O)c(-c2nc3ccccc3o2)c1	·	·	·	–	·
CC1C=CC=CC=CC=CC=CC=CC=CC(OC2OC(C)C(O)C(N)C2O)CC2OC(O)(CC(O)CC(O)C(O)CCC(O)CC(O)CC(=O)OC(C)C(C)C1O)CC(O)C2C(=O)O (stereo not given)	–	–	?	–	-75
CN=c1nc(-c2ccccc2)n(-c2ccccc2)s1	–	–	3.8µM	–	–
Cc1cccc(CNC(=O)c2cnn(-c3ncc(C)c(-c4cccs4)n3)c2C2CC2)n1	·	·	·	–	·
Cc1cccc(NC(=O)Cn2c(=O)n(Cc3ccco3)c(=N)c3c4c(sc32)COC(C)(C)C4)c1	–	–	–	–	–
SMILES	CtBP-E1A inh	pAkt inh	RGS4 inh	GRP78 ERSR act	Six1-Eya2 blk
O=C(N/N=C/c1cc([N+](=O)[O-])ccc1O)c1ccc2c(c1)OCCO2	–	–	–	–	-81
COc1ccccc1N1CCN(c2nc(CNC(=O)c3ccc4c(c3)OCO4)nc3ccccc23)CC1	·	·	·	–	·
Nc1nonc1C(=O)N/N=C/c1cc(Br)ccc1O	-92	–	–	–	-93
CC(=NNc1nc2ccccc2o1)c1cc2ccccc2cn1	-66	–	–	?	-93
CC(=O)c1ccc([N+](C)(C)C)cc1	·	·	·	–	·
COC(=O)N/N=C\c1ccc(OC(=O)c2ccco2)cc1	–	–	–	–	–
Cc1c(C(=O)N(C)C)sc2nc(-c3ccccn3)[nH]c(=O)c12	-97	–	–	–	-89
C[C@H]1[C@@H](O)[C@@H](C)\C=C/C=C\C=C/C=C\C=C/C=C\C=C/[C@@H](O[C@H]2O[C@@H](C)[C@@H](O)[C@@H](N)[C@@H]2O)C[C@@H]2O[C@](O)(C[C@@H](O)C[C@@H](O)[C@@H](O)CC[C@@H](O)C[C@@H](O)CC(=O)O[C@H]1C)C[C@@H](O)[C@H]2C(=O)O (stereo in doubt)	·	·	·	–	·
CC(C)(C)n1ncc2c(=O)n(Cc3ccc(Cl)c(OC(F)(F)F)c3)cnc21	·	·	·	–	·
Cc1ccc(C)c(-n2cc(CNCCc3cnccn3)c(-c3ccccc3)n2)c1	·	–	–	–	–
CCN1/C(=C/c2ccc3ccccc3[n+]2CC)C=Cc2ccccc21	?	·	–	–	-70
CC(C)NC(=O)c1cc2cc(Br)ccc2oc1=O	–	–	–	–	–
COC(=O)/C=C/c1cc(O)ccc1O	·	·	·	–	·
C=CCn1c(C)c(C(C)=O)c(N2CCCC2)nc1=S	–	–	–[11.4 µM]	–	–
O=C(CN1CCC2(CC1)OCCO2)c1c[nH]c2ccccc12	–	-122%	–	–	–
O=C(NCc1ccccc1)c1sc(=S)n2c1[nH]c(=O)c1ccccc12	–	–	?	–	–
CSc1nnc(-c2cc3c(-c4ccccc4)nn(C)c3s2)n1C	-74.3	–	–[11.4 µM]	–	-73.6
COC(=O)c1ccc(Nc2cc(C)nc(-c3ccccc3O)n2)cc1	–	-86%	–	–	–
COc1ccc(/C=C/C(=O)NC(=S)N2CCN(c3ccccn3)CC2)cc1OC	?	–	–	–	–
COc1cccc(C(=O)NCc2nc(-c3cccc(NC(=O)c4ccoc4C)c3)oc2C)c1OC	·	·	·	–	·
Oc1c(C=NCc2ccncc2)sc2ccccc12	–	-103.3%	–[11.4 µM]	–	–
Clc1ccc(-c2nc3sccn3c2/C=N/OCc2ccc(Cl)c(Cl)c2)cc1	·	·	3µM	–	·
CN(C)c1ccc(N=Nc2ccccc2C(=O)OCC(=O)N2CCCC2)cc1	–	–	–	–	?
OC1(c2cccnc2)CCN(Cc2ccc3c(c2)CN(Cc2cc4ccccc4s2)CCO3)CC1	·	·	·	–	·
COc1ccc([N+](=O)[O-])cc1/C=N/NC(=O)CNC(=O)C(c1ccccc1)c1ccccc1	–	–	–	–	–
COc1cc(/C=N/Nc2nc3ccccc3o2)cc(OC)c1O	–	·	–	–	–
